Screens (PubChem)
This is a sample that favours compounds with a hit; in the whole collection about 7.5% have one here.
Luc counter = Kinase-Glo luciferase inhibition (counter-screen) | Kinase-Glo luciferase, ATP luminescence, 8 min | Potency, µM (highest dose often 38.3 µM), without a hit: top-dose activity change, negative = inhibition, usual class: inhibitors | actives 0.28% (n = 200,000); further: on the % scale 0 is the no-effect control and ±100 the full control effect; nearly all actives have a fitted effect of over 60% in size
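Inhibition of Kinase-Glo luciferase light generation was assessed at 10 uM ATP in pH 7.2 imidazole buffer, with luminescence measured after eight minutes at ambient temperature.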
ELG1 genotoxic = induces genotoxicity in HEK293T cells with luciferase-tagged ELG1; HEK293T ELG1-luciferase reporter, luminescence, 16 h; Potency, µM (highest dose often 46 µM), without a hit: at the highest dose activity change, positive = activation, actives largely listed as activators; actives 1.3% (n = 330,000); AID 504466; further: % of control where 0% means no effect; nearly all actives have a fitted effect of over 60% in size
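Genotoxic stress is detected as increased luminescence from luciferase-tagged ELG1 in HEK293T cells, measured with ONE-Glo after a 16 hr treatment at 37 °C.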
NPC1 promoter act = activates the NPC1 promoter; Huh7 NPC1 promoter luciferase reporter, 24 h; Potency, µM (series often up to 9.22 µM), for the others: top-dose activation, actives largely listed as activators; actives 2.4% (n = 320,000); AID 485313; further: % of control where 0% means no effect; nearly all actives have a fitted effect of over 60% in size
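In 1536-well qHTS, Huh7 cells harboring an NPC1 promoter–luciferase construct received compound for 24 h; activation was quantified by luminescence following luciferase reagent addition.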
SMN2 splice enh = SMN2 splice variant enhancement | AID 1458 | HEK293 SMN2-luciferase splicing reporter, luminescence, 30-36 h | Potency, µM (doses to about 46.1 µM), without a hit: at the highest dose activity change, positive = activation, most hits filed as activators | actives 2.8% (n = 210,000); further: % of control where 0% means no effect; nearly all actives have a fitted effect of over 55% in size
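HEK293 cells carry an SMN2 […]–luciferase reporter in which exon 7 inclusion puts luciferase in frame. Cells were plated 10-12 h before compound addition, then incubated 30-36 h at 37C. ONE-Glo luminescence was read; sodium butyrate at 4.5 mM final served as control.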
Rab9 promoter act = activators of Rab9 promoter. actives 2.8% (n = 320,000). Huh7 Rab9 promoter-luciferase reporter, luminescence, 24 h. Potency, µM (top dose mostly 9.22 µM), inactives show top-dose activation, negative = inhibition, hits mostly activators. AID 485297; further: % of control where 0% means no effect; nearly all actives have a fitted effect of over 60% in size
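Huh7 cells stably carrying Rab9 promoter–luciferase reporter, plated 1500 cells/well, compound added after 2 h and incubated 24 h at 37 °C; luciferase luminescence then read after 10 min with detection reagent.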
FLuc counter = firefly luciferase modulation, counter-screen for miR-21 project | purified FLuc, Km substrates, luminescence inhibition | Potency, µM (titrated, usually from 57.5 µM), without a hit: at the highest dose activity change, negative = inhibition, actives largely listed as inhibitors | actives 6.9% (n = 360,000) | AID 588342;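 further: plate controls were vehicle for no effect and reference inhibitor for full effect; nearly all actives have a fitted effect of over 55% in size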
Target sequence (P08659 whole entry, looked up): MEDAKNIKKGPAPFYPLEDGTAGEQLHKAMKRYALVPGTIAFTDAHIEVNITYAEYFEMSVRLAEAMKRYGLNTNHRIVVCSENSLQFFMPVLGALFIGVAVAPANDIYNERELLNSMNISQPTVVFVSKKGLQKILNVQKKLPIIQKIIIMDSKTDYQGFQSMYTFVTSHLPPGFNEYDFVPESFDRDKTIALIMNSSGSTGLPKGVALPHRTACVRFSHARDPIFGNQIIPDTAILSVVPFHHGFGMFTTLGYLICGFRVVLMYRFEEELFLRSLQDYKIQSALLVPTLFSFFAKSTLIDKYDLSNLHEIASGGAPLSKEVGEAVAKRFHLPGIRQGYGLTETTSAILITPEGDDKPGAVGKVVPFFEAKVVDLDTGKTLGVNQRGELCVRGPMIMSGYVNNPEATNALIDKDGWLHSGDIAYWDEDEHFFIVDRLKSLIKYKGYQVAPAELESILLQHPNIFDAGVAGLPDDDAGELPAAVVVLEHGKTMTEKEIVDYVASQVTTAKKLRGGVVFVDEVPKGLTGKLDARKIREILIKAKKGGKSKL
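Purified P. pyralis luciferase, 10 nM final, with Km-level 10 uM D-luciferin and 10 uM ATP in 50 mM Tris acetate pH 7.5, 10 mM Mg acetate, 0.01% Tween-20, 0.05% BSA; 6-point qHTS titration about 60 µM downward; luminescence read.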
An asterisk follows results filed as active; ? = inconclusive; nt = no result shown; [ ] = remark or other dose. The call rests on the fitted dose curve; in most records, active means well fitted curve in the direction sought with a large enough effect; inconclusive means small, poorly fitted or top-dose-only effect, or another doubt; inactive means no such curve, though single readings can be large; an effect the other way counts as inactive or inconclusive. Potency means the concentration at half of the fitted maximal effect.

SMILES	Luc counter	ELG1 genotoxic	NPC1 promoter act	SMN2 splice enh	Rab9 promoter act	FLuc counter
COc1ccc(Nc2ccc(OC)cc2)cc1	nt	nt	?	nt	?	19µM*
CCCCNc1nc2c(S(=O)(=O)c3ccc(C)c(C)c3)nnn2c2ccsc12	nt	nt	nt	nt	nt	-1%
O=C(COC(=O)c1cccc(NC(=O)c2ccc(Br)cc2)c1)c1ccc(Cl)cc1	nt	nt	nt	?	nt	2.7µM*
CC(=O)Nc1ccc(NC(=O)CSc2nnc(NC(=O)c3cccc(F)c3)s2)cc1	nt	?	?	nt	3.2µM*	0.67µM*
Cc1ccc(CC2CC(=O)N(c3ncccn3)C2=O)cc1 (centres undefined)	nt	1%	-1%	nt	-2%	1%
COc1ccc(OCc2cc(C(=O)N3CCCN(C(C)=O)CC3)no2)c(Cl)c1	nt	?	?	nt	30%	27µM*
O=C1NC(=Nc2ccccc2)S/C1=C\C=C\c1ccco1	-15%	?	11%	14µM*	21%	19µM*
Cc1ccc(C(=O)NCC(=O)NCC(c2ccco2)N2CCCCC2)cc1C (centres undefined)	nt	1%	8%	nt	1%	0%
O=C(O)c1cc2c(s1)-c1ccccc1CC2	1%	2%	2%	-13%[1.84 µM]	8%	-16%
Oc1oc(-c2ccccc2)nc1C=Nc1ccccc1	-3%	16%	21%	26%	21%	11µM*
COc1ccc(OC)c(C(=O)CSc2ncc3c(n2)-c2ccccc2N(Cc2ccccc2C)S3(=O)=O)c1	nt	nt	nt	nt	nt	3%
COc1ccccc1NCC(=O)N/N=C/C=C/c1ccccc1	2%	2%	0%	17%	0%	27µM*
COC(=O)CCN1CCc2cc(N=Nc3ccc([N+](=O)[O-])cc3)ccc21	nt	?	1.1µM*	nt	1.1µM*	0.67µM*
Cc1cccc(NC(=O)CCCc2ccccc2)c1	nt	?	?	nt	?	17µM*
CC(/C=C/c1ccc(N(C)C)cc1)=N\N=C(/N)SC1CC(=O)N(c2ccc(C(=O)O)cc2)C1=O (centres undefined)	-7%	?	26%	?	?	1.1µM*
CCCCC(CC)COCC1CO1 (centres undefined)	nt	nt	nt	0%	nt	nt
CCN(CC)S(=O)(=O)c1ccc(C(=O)NCC(c2ccc(OC)cc2)N2CCOCC2)cc1 (centres undefined)	2%	0%	1%	1%	0%	-4%
NC(=O)c1ccc(NCC2CCCO2)c([N+](=O)[O-])c1 (centres undefined)	nt	5%	6%	nt	4%	-1%
COc1ccc(CC(=O)NCCc2csc(-c3ccc(Cl)cc3)n2)cc1	nt	nt	nt	nt	nt	-6%
Cc1ccc(C)c(N2CCN(C(=O)c3ccc(NC(=O)c4nsc5ccccc45)cc3)CC2)c1	nt	nt	nt	nt	nt	17µM*
COc1ccccc1NC(=O)Cn1cnc2c(oc3nc4c(cc32)CCCC4)c1=O	nt	-1%	-3%	nt	0%	-14%
Cc1cccc(-c2nc(CCNC(=O)c3ccco3)cs2)c1	nt	nt	nt	nt	nt	-20%
CC(=O)N/C(=C\c1ccccc1)C(=O)OC/C=C/c1ccccc1	nt	-4%	0%	nt	-4%	-2%
COc1ccc(CCc2nnc(CCC(=O)NCc3ccc4ncccc4c3)o2)cc1	1%	1%	0%	nt	-11%	-19%
CCOC(=O)c1sc(NC(=O)c2cccc(S(=O)(=O)N(CC)CC)c2)cc1C	-1%	2%	14%	-3%	2%	?
Cc1ccc2oc(Nc3nc(-c4ccccc4)cc(=O)[nH]3)nc2c1	-3%	21µM*	20%	-15%	?	?
CC1CCN(C(=O)c2cc(-c3ccc(Cl)cc3)on2)CC1	nt	nt	nt	15%	nt	6µM*
Cc1c(NS(=O)(=O)c2cccs2)cccc1-c1nc2cccnc2s1	nt	-4%	-2%	nt	13%	19µM*
